The results in this text go back to publication PMC7862700, “An all-to-all approach to the identification of sequence-specific readers for epigenetic DNA modifications on cytosine”.

Assay in all cases: DAPPL (digital affinity profiling via proximity ligation, sequencing); 10 mM Tris-HCl pH 7.5, 50 mM NaCl, 1 mM DTT, 4% glycerol, room temperature, 30 min; GST-TFs on glutathione beads, 16-mer random dsDNA library, 0.1% formaldehyde crosslink after washing; high values mean tight binding
What all share (details): protein: recombinant; tags: N-terminal GST; dsDNA, one strand shown

One experiment concerns the target T1, FLI1 (Homo sapiens, UniProt Q01543 1-452).
T1 sequence: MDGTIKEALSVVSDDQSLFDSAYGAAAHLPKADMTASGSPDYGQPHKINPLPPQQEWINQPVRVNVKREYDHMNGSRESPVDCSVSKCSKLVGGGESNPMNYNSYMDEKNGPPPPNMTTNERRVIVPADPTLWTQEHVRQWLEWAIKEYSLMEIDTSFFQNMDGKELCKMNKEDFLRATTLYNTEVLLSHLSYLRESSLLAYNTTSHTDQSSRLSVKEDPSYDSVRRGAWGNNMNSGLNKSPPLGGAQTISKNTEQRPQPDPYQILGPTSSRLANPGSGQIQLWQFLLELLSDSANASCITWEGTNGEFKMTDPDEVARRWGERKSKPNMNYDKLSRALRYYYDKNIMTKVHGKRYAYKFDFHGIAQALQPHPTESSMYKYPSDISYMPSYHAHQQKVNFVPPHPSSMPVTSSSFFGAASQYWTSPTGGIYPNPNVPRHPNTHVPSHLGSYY
An outline of the steps: (§1)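 Pools of DNA-barcoded human transcription factors, expressed in yeast as GST fusions on glutathione beads and combined with a tag-only sample, were incubated with 200 nmole of a 16-mer random double-stranded DNA library. Incubation took 30 min at room temperature in Tris/NaCl/DTT/glycerol buffer and was followed by washing, 0.1% formaldehyde crosslinking, proximity ligation (BsaI/T4 ligase, 1 h, 37 °C), PCR amplification and sequencing on an Illumina NextSeq500. Binding signal is the ratio of a hexamer's read frequency for a factor to its frequency for the tag-only sample.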

The target in a further experiment is T2, ELK1 (Homo sapiens, UniProt P19419 1-428).
T2 sequence: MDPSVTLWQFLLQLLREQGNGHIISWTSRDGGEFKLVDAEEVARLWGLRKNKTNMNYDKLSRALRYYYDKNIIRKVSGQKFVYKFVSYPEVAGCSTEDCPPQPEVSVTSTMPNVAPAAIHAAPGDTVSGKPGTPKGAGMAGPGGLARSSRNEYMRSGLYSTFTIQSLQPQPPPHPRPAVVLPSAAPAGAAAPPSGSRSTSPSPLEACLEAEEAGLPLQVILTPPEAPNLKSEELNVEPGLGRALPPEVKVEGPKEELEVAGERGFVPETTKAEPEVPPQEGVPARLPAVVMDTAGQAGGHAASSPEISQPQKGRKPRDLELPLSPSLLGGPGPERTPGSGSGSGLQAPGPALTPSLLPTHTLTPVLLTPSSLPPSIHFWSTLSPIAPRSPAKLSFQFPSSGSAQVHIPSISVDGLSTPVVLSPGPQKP
The essentials: as §1

Another experiment has as its target T3, GABPA (Homo sapiens, UniProt Q06546 1-454).
T3 sequence: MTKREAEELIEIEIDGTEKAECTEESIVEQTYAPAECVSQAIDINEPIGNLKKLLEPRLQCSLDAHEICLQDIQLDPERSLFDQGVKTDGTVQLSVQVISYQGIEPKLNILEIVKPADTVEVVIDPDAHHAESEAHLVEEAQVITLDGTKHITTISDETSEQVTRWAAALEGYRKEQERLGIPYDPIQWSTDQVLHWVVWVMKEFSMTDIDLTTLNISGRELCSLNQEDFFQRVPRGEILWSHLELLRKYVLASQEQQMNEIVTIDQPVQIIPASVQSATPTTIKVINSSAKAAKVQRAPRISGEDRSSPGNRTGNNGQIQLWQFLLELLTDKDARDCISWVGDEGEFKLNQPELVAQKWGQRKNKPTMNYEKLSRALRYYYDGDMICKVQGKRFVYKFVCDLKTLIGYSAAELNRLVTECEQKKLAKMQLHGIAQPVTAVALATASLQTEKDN
The essentials: as §1

The target in a further experiment is T4, ERG (Homo sapiens, UniProt P11308 1-479).
T4 sequence: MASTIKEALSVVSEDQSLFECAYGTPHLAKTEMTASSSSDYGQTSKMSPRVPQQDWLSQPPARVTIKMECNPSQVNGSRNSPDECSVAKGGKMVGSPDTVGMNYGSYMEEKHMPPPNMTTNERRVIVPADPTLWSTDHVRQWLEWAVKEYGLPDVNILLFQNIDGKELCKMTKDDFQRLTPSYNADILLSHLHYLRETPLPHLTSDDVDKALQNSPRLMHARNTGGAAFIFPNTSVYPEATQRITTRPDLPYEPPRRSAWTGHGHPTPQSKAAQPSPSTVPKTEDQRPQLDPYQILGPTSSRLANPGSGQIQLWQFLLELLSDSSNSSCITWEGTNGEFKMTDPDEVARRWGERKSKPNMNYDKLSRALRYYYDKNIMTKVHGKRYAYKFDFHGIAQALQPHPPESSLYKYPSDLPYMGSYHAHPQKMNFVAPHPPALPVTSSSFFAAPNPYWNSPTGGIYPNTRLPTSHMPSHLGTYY
An outline of the steps:
as §1

A further experiment has as its target T5, EHF (Homo sapiens, UniProt Q9NZC4 1-300).
T5 sequence: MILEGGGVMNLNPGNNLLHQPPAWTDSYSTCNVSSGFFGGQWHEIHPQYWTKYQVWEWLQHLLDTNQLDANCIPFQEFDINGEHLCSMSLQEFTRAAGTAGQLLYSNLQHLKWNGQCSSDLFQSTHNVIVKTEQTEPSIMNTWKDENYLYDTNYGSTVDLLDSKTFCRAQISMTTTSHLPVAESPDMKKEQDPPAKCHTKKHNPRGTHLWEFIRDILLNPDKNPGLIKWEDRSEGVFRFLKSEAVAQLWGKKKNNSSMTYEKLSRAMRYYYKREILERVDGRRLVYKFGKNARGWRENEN
The essentials:
as §1

For a further experiment, the target named is SPI1 (Homo sapiens, UniProt P17947 1-270). The essentials: as §1
A further experiment concerns the target SPIB (Homo sapiens, UniProt Q01892 1-262). The essentials: as §1
A further experiment has as its target ETV5 (Homo sapiens, UniProt P41161 1-510). The essentials:
as §1

A further experiment concerns the target T6, SPIC (Homo sapiens, UniProt Q8N5J4 1-248).
T6 sequence: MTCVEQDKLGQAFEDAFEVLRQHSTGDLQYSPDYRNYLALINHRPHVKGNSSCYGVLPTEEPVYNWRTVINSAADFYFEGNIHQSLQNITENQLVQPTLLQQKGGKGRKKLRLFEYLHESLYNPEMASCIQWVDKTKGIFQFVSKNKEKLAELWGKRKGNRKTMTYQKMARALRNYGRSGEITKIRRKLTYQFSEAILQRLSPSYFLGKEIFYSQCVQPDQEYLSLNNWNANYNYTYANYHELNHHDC
An outline of the steps:
as §1

Another experiment concerns the target ELF4 (Homo sapiens, UniProt Q99607 1-663). The essentials: as §1
For another experiment, the target named is ETV1 (Homo sapiens, UniProt P50549 1-477). An outline of the steps:
as §1

Another experiment concerns the target T7, ERF (Homo sapiens, UniProt P50548 1-548).
T7 sequence: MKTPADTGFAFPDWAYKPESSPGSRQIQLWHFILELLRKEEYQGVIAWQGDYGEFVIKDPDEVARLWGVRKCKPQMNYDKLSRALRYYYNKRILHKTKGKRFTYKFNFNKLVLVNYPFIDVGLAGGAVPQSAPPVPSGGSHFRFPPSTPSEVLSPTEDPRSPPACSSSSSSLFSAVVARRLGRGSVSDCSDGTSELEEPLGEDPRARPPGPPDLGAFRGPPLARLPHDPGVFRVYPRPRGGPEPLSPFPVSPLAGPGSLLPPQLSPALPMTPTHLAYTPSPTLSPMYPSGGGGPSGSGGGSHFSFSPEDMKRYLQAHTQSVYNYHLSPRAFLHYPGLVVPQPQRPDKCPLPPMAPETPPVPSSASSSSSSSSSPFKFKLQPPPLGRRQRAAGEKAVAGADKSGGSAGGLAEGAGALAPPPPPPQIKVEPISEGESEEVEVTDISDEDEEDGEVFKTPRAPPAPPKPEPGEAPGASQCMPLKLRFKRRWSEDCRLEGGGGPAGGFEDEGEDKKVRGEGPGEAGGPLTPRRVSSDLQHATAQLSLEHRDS
The essentials:
as §1

For another experiment, the target named is T8, ETV3L (Homo sapiens, UniProt Q6ZN32 1-361).
T8 sequence: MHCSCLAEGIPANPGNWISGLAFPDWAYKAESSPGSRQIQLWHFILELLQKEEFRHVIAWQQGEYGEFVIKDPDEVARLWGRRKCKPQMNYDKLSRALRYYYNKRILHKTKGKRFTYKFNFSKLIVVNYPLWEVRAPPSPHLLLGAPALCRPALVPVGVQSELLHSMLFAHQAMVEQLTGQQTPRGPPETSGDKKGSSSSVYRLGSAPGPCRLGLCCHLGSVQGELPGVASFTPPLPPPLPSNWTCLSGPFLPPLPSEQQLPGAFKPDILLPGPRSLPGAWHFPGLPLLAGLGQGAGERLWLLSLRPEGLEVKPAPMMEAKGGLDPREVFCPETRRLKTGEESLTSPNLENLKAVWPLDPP
An outline of the steps: as §1

A further experiment has as its target T9, SPDEF (Homo sapiens, UniProt O95238 1-335).
T9 sequence: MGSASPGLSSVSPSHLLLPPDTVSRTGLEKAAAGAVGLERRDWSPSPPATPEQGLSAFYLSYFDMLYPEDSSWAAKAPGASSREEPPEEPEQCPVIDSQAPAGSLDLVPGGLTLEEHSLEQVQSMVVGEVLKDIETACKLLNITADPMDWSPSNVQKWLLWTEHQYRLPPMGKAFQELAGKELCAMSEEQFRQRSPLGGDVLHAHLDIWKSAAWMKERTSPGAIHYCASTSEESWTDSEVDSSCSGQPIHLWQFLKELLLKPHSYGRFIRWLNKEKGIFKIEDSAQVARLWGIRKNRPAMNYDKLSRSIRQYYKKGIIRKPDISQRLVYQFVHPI
An outline of the steps:
as §1

The next experiment concerns the target T10, ELF5 (Homo sapiens, UniProt Q9UKW6-2 1-255).
T10 sequence: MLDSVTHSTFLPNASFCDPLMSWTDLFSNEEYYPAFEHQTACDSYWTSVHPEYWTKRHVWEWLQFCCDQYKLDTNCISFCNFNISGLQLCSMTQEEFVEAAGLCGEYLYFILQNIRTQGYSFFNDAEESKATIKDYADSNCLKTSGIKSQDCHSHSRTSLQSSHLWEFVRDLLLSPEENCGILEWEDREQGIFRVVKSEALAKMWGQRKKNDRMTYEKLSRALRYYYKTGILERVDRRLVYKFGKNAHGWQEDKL
An outline of the steps: as §1

A further experiment addresses T11, ETV3 (Homo sapiens, UniProt P41162-2 1-143).
T11 sequence: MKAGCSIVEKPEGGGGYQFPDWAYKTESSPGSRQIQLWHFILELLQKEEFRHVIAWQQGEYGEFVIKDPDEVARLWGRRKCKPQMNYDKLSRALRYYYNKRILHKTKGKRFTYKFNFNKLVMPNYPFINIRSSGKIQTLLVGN
The essentials: as §1

A further experiment has as its target ETV6 (Homo sapiens, UniProt P41212 1-452). The essentials: as §1

Chain of ELF4 (Q99607 whole entry): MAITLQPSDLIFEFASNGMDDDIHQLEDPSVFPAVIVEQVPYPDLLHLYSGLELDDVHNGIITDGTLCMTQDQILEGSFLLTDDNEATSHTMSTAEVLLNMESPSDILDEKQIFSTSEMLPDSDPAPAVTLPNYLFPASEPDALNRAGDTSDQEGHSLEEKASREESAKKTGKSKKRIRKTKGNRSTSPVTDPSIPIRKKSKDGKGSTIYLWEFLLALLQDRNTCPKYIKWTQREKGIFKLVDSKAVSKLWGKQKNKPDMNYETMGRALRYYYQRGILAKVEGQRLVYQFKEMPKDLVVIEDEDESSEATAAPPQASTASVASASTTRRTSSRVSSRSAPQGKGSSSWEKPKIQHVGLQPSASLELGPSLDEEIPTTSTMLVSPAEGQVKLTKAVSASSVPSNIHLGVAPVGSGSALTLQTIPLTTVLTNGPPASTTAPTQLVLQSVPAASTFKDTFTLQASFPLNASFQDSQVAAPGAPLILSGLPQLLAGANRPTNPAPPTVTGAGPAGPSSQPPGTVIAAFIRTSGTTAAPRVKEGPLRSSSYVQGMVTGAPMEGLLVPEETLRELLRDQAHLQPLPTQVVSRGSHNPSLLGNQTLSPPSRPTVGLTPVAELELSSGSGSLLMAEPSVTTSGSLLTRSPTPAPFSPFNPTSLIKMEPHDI
Chain of ETV6 (P41212 whole entry): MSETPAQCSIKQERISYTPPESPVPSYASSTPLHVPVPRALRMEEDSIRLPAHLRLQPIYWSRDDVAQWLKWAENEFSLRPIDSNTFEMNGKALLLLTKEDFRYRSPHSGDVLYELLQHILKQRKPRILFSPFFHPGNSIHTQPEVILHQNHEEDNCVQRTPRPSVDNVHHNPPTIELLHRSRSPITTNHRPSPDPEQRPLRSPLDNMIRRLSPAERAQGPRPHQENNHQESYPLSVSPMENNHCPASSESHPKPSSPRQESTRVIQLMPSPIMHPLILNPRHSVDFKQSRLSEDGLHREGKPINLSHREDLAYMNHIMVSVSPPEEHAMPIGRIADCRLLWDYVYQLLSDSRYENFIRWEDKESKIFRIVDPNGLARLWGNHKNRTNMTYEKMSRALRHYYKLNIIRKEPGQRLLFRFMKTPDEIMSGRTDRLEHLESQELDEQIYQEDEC
Chain of SPIB (Q01892 whole entry): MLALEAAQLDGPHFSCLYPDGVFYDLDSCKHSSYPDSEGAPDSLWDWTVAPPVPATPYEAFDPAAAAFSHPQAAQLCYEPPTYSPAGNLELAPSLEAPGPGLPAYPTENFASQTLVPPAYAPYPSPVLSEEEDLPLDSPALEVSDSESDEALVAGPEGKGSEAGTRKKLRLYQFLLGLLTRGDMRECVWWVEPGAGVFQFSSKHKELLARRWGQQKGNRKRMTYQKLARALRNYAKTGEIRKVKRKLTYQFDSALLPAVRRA
Chain of ETV1 (P50549 whole entry): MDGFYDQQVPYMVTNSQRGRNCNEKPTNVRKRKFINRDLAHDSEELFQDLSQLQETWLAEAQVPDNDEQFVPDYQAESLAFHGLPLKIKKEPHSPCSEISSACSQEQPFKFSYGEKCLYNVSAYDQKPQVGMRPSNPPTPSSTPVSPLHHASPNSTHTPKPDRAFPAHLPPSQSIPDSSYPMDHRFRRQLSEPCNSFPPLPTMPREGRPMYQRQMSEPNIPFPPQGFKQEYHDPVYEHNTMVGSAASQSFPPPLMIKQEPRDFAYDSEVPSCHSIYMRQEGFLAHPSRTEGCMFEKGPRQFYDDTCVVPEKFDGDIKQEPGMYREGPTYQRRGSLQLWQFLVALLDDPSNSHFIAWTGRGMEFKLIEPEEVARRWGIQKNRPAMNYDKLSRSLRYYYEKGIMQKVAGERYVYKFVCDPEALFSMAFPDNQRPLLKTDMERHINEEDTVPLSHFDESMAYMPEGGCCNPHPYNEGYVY
Chain of ETV5 (P41161 whole entry): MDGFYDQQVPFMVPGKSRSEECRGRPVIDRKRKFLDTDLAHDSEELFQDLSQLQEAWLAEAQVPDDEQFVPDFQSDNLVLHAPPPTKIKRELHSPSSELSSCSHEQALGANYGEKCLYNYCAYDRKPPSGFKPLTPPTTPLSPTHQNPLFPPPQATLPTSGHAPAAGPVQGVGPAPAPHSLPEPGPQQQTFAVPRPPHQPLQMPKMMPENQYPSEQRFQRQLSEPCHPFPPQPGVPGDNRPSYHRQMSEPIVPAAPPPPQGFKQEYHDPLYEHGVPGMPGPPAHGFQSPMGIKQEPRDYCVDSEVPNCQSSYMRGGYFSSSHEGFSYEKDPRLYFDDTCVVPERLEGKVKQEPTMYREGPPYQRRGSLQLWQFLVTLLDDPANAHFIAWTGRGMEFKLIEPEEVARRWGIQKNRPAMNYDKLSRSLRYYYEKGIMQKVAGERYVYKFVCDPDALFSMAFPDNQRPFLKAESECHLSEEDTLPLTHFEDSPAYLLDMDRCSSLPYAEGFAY

Regarding ATAAGG, the binding signal was 1.07 fold enrichment (6-mer frequency, TF over GST control) with FLI1; 1.01 fold enrichment (6-mer frequency, TF over GST control) with ELK1; 1.02 fold enrichment (6-mer frequency, TF over GST control) with GABPA; 1.07 fold enrichment (6-mer frequency, TF over GST control) with ERG; 1.05 fold enrichment (6-mer frequency, TF over GST control) with EHF; 1.05 fold enrichment (6-mer frequency, TF over GST control) in the experiment with SPI1. In addition, the binding signal was 1.01 fold enrichment (6-mer frequency, TF over GST control) in the experiment with SPIB; 1.04 fold enrichment (6-mer frequency, TF over GST control) with ETV5; 1.12 fold enrichment (6-mer frequency, TF over GST control) in the experiment with SPIC; 1.06 fold enrichment (6-mer frequency, TF over GST control) with ELF4; 1.03 fold enrichment (6-mer frequency, TF over GST control) with ETV1; 1.05 fold enrichment (6-mer frequency, TF over GST control) with ERF. The binding signal was 1.01 fold enrichment (6-mer frequency, TF over GST control) with ETV3L; 1.05 fold enrichment (6-mer frequency, TF over GST control) in the experiment with SPDEF; 1.25 fold enrichment (6-mer frequency, TF over GST control) in the experiment with ELF5; 1.05 fold enrichment (6-mer frequency, TF over GST control) with ETV3; 1.07 fold enrichment (6-mer frequency, TF over GST control) with ETV6.
